# Results published in PubChem BioAssay (EPA / NIEHS).
# Results filed as inconclusive are left out. The source made the active and inactive calls. Rule for the calls, unless noted: active = hit-call score of the fitted dose curve at least 0.9, where 1 is the maximum; inconclusive = response in the unintended direction; inactive = score below 0.9.
# Columns and labels:
# [1] = Tanguay_ZF_120hpf_SOMI_legacy: (Legacy) Oregon State University Tanguay Lab 120 Hour Post-fertilization zebrafish Assay for Somite Malformation (AID 2283647)
# Method in brief: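 Somitogenesis defects are recorded as binary calls in whole larvae at 120 hpf after continuous static chemical exposure starting at 6 hpf in dechorionated 5D embryos. DMSO serves as negative control and baseline.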
# [2] = Tanguay_ZF_120hpf_PFIN_legacy: (Legacy) Oregon State University Tanguay Lab 120 Hour Post-fertilization zebrafish Assay for Pectoral Fin Malformation (AID 2283648);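 note: each larva judged yes or no for fin defect by brightfield with dead larvae skipped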
# Method in brief: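 Dechorionated Tropical 5D wild-type zebrafish embryos, one per well, statically exposed from 6 to 120 hpf at 28C with 0.64% DMSO final. Pectoral fin malformation scored present/absent by brightfield at 120 hpf; not scored in dead embryos.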
# [3] = Tanguay_ZF_120hpf_CFIN_legacy: (Legacy) Oregon State University Tanguay Lab 120 Hour Post-fertilization zebrafish Assay for Caudal Fin Malformation (AID 2283649)
# Method in brief: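 Single dechorionated 5D wild-type embryos are dosed at 6 hpf (final DMSO 0.64%) and held statically at 28C. Caudal fin malformation is recorded as present or absent at 120 hpf under brightfield, excluding dead embryos.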
# [4] = Tanguay_ZF_120hpf_PIG_legacy: (Legacy) Oregon State University Tanguay Lab 120 Hour Post-fertilization zebrafish Assay for Pigmentation Malformation (AID 2283650)
# Method in brief: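 Dechorionated Tropical 5D wild-type embryos, one per well from 6 hpf, statically exposed at 28C in the dark until 120 hpf, 0.64% DMSO final. Pigmentation scored present/absent by brightfield microscopy; dead embryos not scored; fitted versus DMSO.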
# [5] = Tanguay_ZF_120hpf_CIRC_legacy: (Legacy) Oregon State University Tanguay Lab 120 Hour Post-fertilization zebrafish Assay for Circulatory Malformation (AID 2283651)
# Method in brief: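 Tropical 5D wild-type embryos, dechorionated with pronase at 4 hpf, were placed singly in wells at 6 hpf and exposed statically at 28C to 120 hpf (0.64% DMSO final). Circulatory malformation was scored present/absent by brightfield microscopy.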
# [6] = Tanguay_ZF_120hpf_SWIM_legacy: (Legacy) Oregon State University Tanguay Lab 120 Hour Post-fertilization zebrafish Assay for Swim Bladder Malformation (AID 2283654);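 note: swim bladder malformation in each larva scored yes or no under brightfield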
# Method in brief: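 Dechorionated wild-type Tropical 5D zebrafish embryos, one per well from 6 hpf, were statically exposed at 28C until 120 hpf in 0.64% DMSO. Swim bladder malformation scored as present/absent by brightfield microscopy; not scored in dead larvae.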
# [7] = Tanguay_ZF_120hpf_TRUN_legacy: (Legacy) Oregon State University Tanguay Lab 120 Hour Post-fertilization zebrafish Assay for Truncated Body (AID 2283655)
# Method in brief: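 Single dechorionated zebrafish embryos received test chemical from 6 hpf in 0.64% DMSO, kept at 28C. At 120 hpf, brightfield inspection noted any truncated body.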
# [8] = Tanguay_ZF_120hpf_NC_legacy: (Legacy) Oregon State University Tanguay Lab 120 Hour Post-fertilization zebrafish Assay for Notochord and Tail Malformation (AID 2283656)
# Method in brief: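 Dechorionated 5D zebrafish, 1/well from 6 hpf; static exposure to 120 hpf, 28C, sealed, dark; final DMSO 0.64% v/v. NC scored binary (present/absent); dead embryos not scored. Fit vs DMSO baseline, gain direction.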
# [9] = tested on: Thyroperoxidase (TPO), gene 54314; experiment: CCTE_Simmons_AUR_rTPO: CCTE's Amplex UltraRed Assay for Thyroperoxidase (TPO) Inhibition, Simmons Lab (AID 2283662);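 note: potency for loss of signal meaning inhibition of peroxidase activity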
# Method in brief: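 Rat thyroid microsomal TPO + 25 uM AUR in 200 mM K phosphate; cpd 5 nM–87.5 uM [final], 8 conc, 0.5% DMSO; 300 uM H2O2 starts rxn; 37C dark 30 min; endpoint FI 544/590 nm; n=3.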
# [10] = CCTE_Simmons_CellTiterGLO_HEK293T: Viability Assessment in CCTE's Assays for Thyroperoxidase (TPO) Inhibition, Simmons Lab (AID 2283665);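 for AC50: cells exposed to compound for 24 h before readout; actives reduce ATP signal below DMSO vehicle meaning cytotoxicity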
# Method in brief: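 HEK293T cells in DMEM with 1% FBS were dosed with 8 concentrations (5 nM–87.5 uM final, 0.5% DMSO) for 24 hr at 37C; ATP content was read by CellTiter-Glo luminescence, loss-of-signal versus DMSO, three biological replicates.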
# [11] = Tanguay_ZF_120hpf_TR_legacy: (Legacy) Oregon State University Tanguay Lab 120 Hour Post-fertilization zebrafish Assay for Touch Response (AID 2283667)
# Method in brief: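 Tropical 5D wild-type zebrafish embryos statically exposed to 120 hpf at 28°C, sealed and dark-covered, 0.64% DMSO final; touch response scored as present/absent by brightfield microscopy at 120 hpf. Trimethyltin chloride 5 uM positive control; dead embryos not scored.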
# [12] = CCTE_Padilla_ZF_144hpf_TERATOSCORE: (Legacy) CCTE's 144 Hour Post-fertilization zebrafish Assay Teratoscore, Padilla Lab (AID 2283679; active = hit-call score of the fitted dose curve at least 0.9, where 1 is the maximum; inactive = score below 0.9;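 for AC50: zebrafish embryos with chorions exposed by immersion from 6-8 hpf to 5 dpf with daily renewal; teratogenicity score from eye scoring of death hatching and malformations at 144 hpf; higher score means more developmental defects relative to DMSO baseline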)
# Method in brief: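 Larvae scored by eye at 144 hpf for death, hatching and malformations after a day in clean Hanks'. Before that, daily-renewed exposure at 80 uM (0.4% DMSO, 26C) from roughly 6-8 hpf through 5 dpf, 4 embryos per chemical.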
# [13] = STM_H9_OrnithineISnorm_perc: Stemina devTOX quickPredict H9 human embryonic stem cell (hESC)-based Assay for Ornithine (ORN) Metabolite Biomarker, Normalized (AID 2283712; active = hit-call score of the fitted dose curve at least 0.9, where 1 is the maximum; inactive = score below 0.9;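 note: ornithine released into spent medium during last day measured by mass spectrometry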)
# Method in brief: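 Undifferentiated pluripotent H9 hESCs were exposed to compound for 72h, with media and compound replaced every 24h. Ornithine in final 24-h conditioned media was measured by UPLC-HRMS, normalized to 13C-labeled spike-in standard and to median 0.1% DMSO control.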
# [14] = STM_H9_CystineISnorm_perc: Stemina devTOX quickPredict H9 human embryonic stem cell (hESC)-based Assay for Cystine (CYSS) Metabolite Biomarker, Normalized (AID 2283713; active = hit-call score of the fitted dose curve at least 0.9, where 1 is the maximum; inactive = score below 0.9)
# Method in brief: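 Undifferentiated H9 hESCs were exposed to compound for 72h, with medium and compound replaced every 24h. Final-24h conditioned medium was deproteinized and analyzed by UPLC-HRMS. Cystine EIC area was normalized to spiked C13 standard and 0.1% DMSO median.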
# [15] = STM_H9_OrnCyssISnorm_ratio: Stemina devTOX quickPredict H9 human embryonic stem cell (hESC)-based Assay for Ornithine (ORN):Cystine (CYSS) Ratio (AID 2283714)
# Method in brief: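 Undifferentiated H9 hESCs exposed 72 h, media and compound replaced every 24 h; final 24-h conditioned media deproteinized and analysed by UPLC-HRMS against C13 spike-ins. Value is the internal-standard-normalized ORN/CYSS ratio versus 0.1% DMSO.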
# [16] = Tanguay_ZF_120hpf_ActivityScore_legacy: (Legacy) Oregon State University Tanguay Lab 120 Hour Post-fertilization zebrafish Assay Score for Activity (AID 2283742)
# Method in brief: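 Dechorionated Tropical 5D embryos, one per well from 6 hpf, statically exposed to 120 hpf at 28 °C in 0.64% DMSO. Mortality and malformations scored binary by brightfield microscopy; activity score combines 18 endpoints, fitted positively versus DMSO.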
# [17] = read-out: kallikrein-3 (KLK3), KLK3 (gene 354); experiment: LTEA_HepaRG_KLK3: Life Technologies and Expression Analysis (LTEA) Assay for kallikrein-3 (KLK3) using HepaRG (AID 2283652; active = hit-call score of the fitted dose curve at least 0.9, where 1 is the maximum; inactive = score below 0.9); conditions: mRNA level, 48 h; actives raise or lower the signal
# Method in brief: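 Differentiated human HepaRG cells in serum-free induction medium exposed 48 h in duplicate, eight-point half-log series from 100 uM in 0.5% DMSO. KLK3 mRNA by qRT-PCR, normalised to ACTB, GAPDH, POLR2A; bidirectional fit versus DMSO.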
# [18] = read-out: solute carrier (SLC22A6), SLC22A6 (gene 9356); experiment: LTEA_HepaRG_SLC22A6: Life Technologies and Expression Analysis (LTEA) Assay for solute carrier (SLC22A6) using HepaRG (AID 2283653; active = hit-call score of the fitted dose curve at least 0.9, where 1 is the maximum; inactive = score below 0.9); conditions: mRNA level, 48 h; actives raise or lower the signal
# Method in brief: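 Gene-expression endpoint in HepaRG hepatic cells: duplicate 8-point concentration-response, highest 100 uM, 48 h treatment in serum-free medium with 0.5% DMSO. SLC22A6 expression measured by qRT-PCR, normalised to ACTB/GAPDH/POLR2A.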
# [19] = read-out: solute carrier (SLC10A1), SLC10A1 (gene 6554); experiment: LTEA_HepaRG_SLC10A1: Life Technologies and Expression Analysis (LTEA) Assay for solute carrier (SLC10A1) using HepaRG (AID 2283657; active = hit-call score of the fitted dose curve at least 0.9, where 1 is the maximum; inactive = score below 0.9); conditions: mRNA level, 48 h; actives raise or lower the signal
# Method in brief: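 HepaRG cells (single lot) exposed 48 h in serum-free induction medium, 8-point half-log series from 100 uM top in 0.5% DMSO, duplicate. SLC10A1 mRNA by qRT-PCR normalised to ACTB, GAPDH, POLR2A; bidirectional fit versus DMSO.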
# [20] = read-out: matrix metalloproteinase-1 (MMP1), MMP1 (gene 4312); experiment: LTEA_HepaRG_MMP1: Life Technologies and Expression Analysis (LTEA) Assay for matrix metalloproteinase-1 (MMP1) using HepaRG (AID 2283658; active = hit-call score of the fitted dose curve at least 0.9, where 1 is the maximum; inactive = score below 0.9); conditions: mRNA level, 48 h; actives raise or lower the signal
# Method in brief: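 In this screen, human liver HepaRG cultures receive each chemical in duplicate for 48 h (top 100 uM, 0.5% DMSO). MMP1 expression is then quantified by TaqMan qRT-PCR with ACTB/GAPDH/POLR2A normalization.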
structure (smiles),measurement,setting,value
Cc1cccc(N)c1N,outcome,[1],inactive
same,outcome,[2],inactive
same,outcome,[3],inactive
same,outcome,[4],inactive
same,outcome,[5],inactive
same,outcome,[6],inactive
same,outcome,[7],inactive
same,outcome,[8],inactive
same,AC50,[9],2.35 µM (active)
same,AC50,[10],4.54 µM (active)
same,outcome,[11],inactive
same,AC50,[12],57 µM (active)
same,AC50,[13],76.4 µM (active)
same,AC50,[14],79 µM (active)
same,AC50,[15],74.5 µM (active)
same,AC50,[16],44.5 µM (active)
CCC[CH2][Sn]([Cl])([CH2]CCC)[CH2]CCC,outcome,[1],inactive
same,outcome,[2],inactive
same,outcome,[3],inactive
same,outcome,[4],inactive
same,outcome,[5],inactive
same,outcome,[6],inactive
same,outcome,[7],inactive
same,outcome,[8],inactive
same,outcome,[11],inactive
same,AC50,[12],0.0309 µM (active)
same,AC50,[13],0.519 µM (active)
same,AC50,[14],0.546 µM (active)
same,AC50,[15],0.497 µM (active)
same,AC50,[16],0.317 µM (active)
CN(C)[C@@H]1C(=O)C(C(N)=O)=C(O)[C@@]2(O)C(=O)C3=C(O)c4c(O)cccc4[C@@](C)(O)[C@H]3C[C@@H]12,outcome,[1],inactive
same,outcome,[2],inactive
same,outcome,[3],inactive
same,outcome,[4],inactive
same,outcome,[5],inactive
same,outcome,[6],inactive
same,outcome,[7],inactive
same,outcome,[8],inactive
same,AC50,[9],10.7 µM (active)
same,outcome,[10],inactive
same,outcome,[11],inactive
same,outcome,[16],inactive
Oc1ccc2ccc3cccc4ccc1c2c34,AC50,[1],18.4 µM (active)
same,AC50,[2],12.2 µM (active)
same,AC50,[3],12.4 µM (active)
same,AC50,[4],44 µM (active)
same,outcome,[5],inactive
same,AC50,[6],48.3 µM (active)
same,AC50,[7],46.5 µM (active)
same,AC50,[8],11 µM (active)
same,AC50,[9],10.9 µM (active)
same,AC50,[10],10.8 µM (active)
same,AC50,[11],44.1 µM (active)
same,AC50,[12],15.2 µM (active)
same,outcome,[13],inactive
same,outcome,[14],inactive
same,outcome,[15],inactive
same,AC50,[16],47.4 µM (active)
Nc1cc(Cl)cc(C(=O)O)c1Cl,outcome,[1],inactive
same,outcome,[2],inactive
same,outcome,[3],inactive
same,outcome,[4],inactive
same,outcome,[5],inactive
same,outcome,[6],inactive
same,outcome,[7],inactive
same,outcome,[8],inactive
same,AC50,[9],24.2 µM (active)
same,outcome,[10],inactive
same,outcome,[11],inactive
same,outcome,[12],inactive
same,outcome,[16],inactive
CCOc1cccc(C2(N3CCN(c4ccccc4)CC3)CCC(C)CC2)c1 (configuration not stated),outcome,[1],inactive
same,outcome,[2],inactive
same,outcome,[3],inactive
same,outcome,[4],inactive
same,outcome,[5],inactive
same,outcome,[6],inactive
same,outcome,[7],inactive
same,outcome,[8],inactive
same,outcome,[11],inactive
same,outcome,[16],inactive
Cc1ccc([N+](=O)[O-])cc1,outcome,[1],inactive
same,outcome,[2],inactive
same,outcome,[3],inactive
same,outcome,[4],inactive
same,outcome,[5],inactive
same,outcome,[17],inactive
same,outcome,[18],inactive
same,outcome,[6],inactive
same,outcome,[7],inactive
same,outcome,[8],inactive
same,outcome,[19],inactive
same,outcome,[20],inactive
same,outcome,[11],inactive
same,outcome,[16],inactive
O=C(Nc1ccccc1)c1ccccc1I,outcome,[1],inactive
same,AC50,[2],47.3 µM (active)
same,AC50,[3],45 µM (active)
same,outcome,[4],inactive
same,AC50,[5],76.6 µM (active)
same,outcome,[6],inactive
same,outcome,[7],inactive
same,outcome,[8],inactive
same,outcome,[11],inactive
same,AC50,[12],5.47 µM (active)
same,AC50,[16],11.6 µM (active)
CC(C)(OOC(C)(C)c1ccccc1)c1ccccc1,outcome,[1],inactive
same,outcome,[2],inactive
same,outcome,[3],inactive
same,outcome,[4],inactive
same,outcome,[5],inactive
same,outcome,[6],inactive
same,outcome,[7],inactive
same,outcome,[8],inactive
same,outcome,[11],inactive
same,AC50,[12],15.4 µM (active)
same,outcome,[16],inactive
